Only some compounds are listed: those with a hit (about 6.1% of all), similar ones and a draw of the others.
HepG2 tox-1 = qHTS for Inhibitors of TGF-b: Cytotox Counterscreen; HepG2 CAGA-GFP viability, ATP luminescence, 18 h; Potency, µM (titrated, usually from 46.1 µM), actives largely listed as cytotoxic; hit rate 0.76% among 410,000; AID 588856, 2011
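CellTiter-Glo luminescence gave cytotoxicity after 18 hours at 37 degrees C. The cells were HepG2 CAGA-GFP in 1% FBS DMEM, stimulated with 500 pg/mL TGF-beta after compound addition. %Activity was normalised to no-cell wells (complete cell-killing) and DMSO (no toxicity), and curves were fitted and classified.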
S2 tox = Viability Counterscreen for Primary qHTS for Inhibitors of ATXN expression. AID 651635, 2014. S2 cells (HEK-293 line with an ATXN2-luciferase reporter) viability, CellTiter-Fluor protease fluorescence, 24 h. hit rate 0.49% among 400,000. Potency, µM (top dose mostly 56.7 µM), actives largely listed as cytotoxic; also: nearly all actives have a fitted effect of over 40% in size
Gal4-VP16 FLuc = VP16 counterscreen qHTS for inhibitors of ROR gamma transcriptional activity | Potency, µM (top dose mostly 53.6 µM), usual class: inhibitors | Drosophila S2 Gal4-VP16 UAS-luciferase, luminescence, 20 h | hit rate 3.5% among 310,000;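 also: Gal4-VP16 expression switched on by copper sulfate through the metallothionein promoter; nearly all actives have a fitted effect of over 50% in size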
TGFb inhibitor = qHTS for Inhibitors of TGF-b. HepG2 CAGA-GFP TGF-b/SMAD3 reporter, GFP fluorescence, 18 h; TGF-beta stimulated, 500 pg/mL final. Potency, µM (series often up to 46.1 µM), most hits filed as inhibitors. hit rate 1.2% among 410,000; also: nearly all actives have a fitted effect of over 65% in size
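Cell-based qHTS in HEPG2 carrying a CAGA-GFP Smad reporter; compounds added before 500 pg/mL final TGF-beta, 18 h incubation at 37 degrees C, GFP fluorescence quantified per cell by imaging cytometry.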
ATXN2 expr inh = Primary qHTS for Inhibitors of ATXN expression; HEK-293 ATXN2-luciferase reporter, luminescence, 24 h; Potency, µM (titrated, usually from 57 µM), most hits filed as inhibitors; hit rate 0.72% among 360,000; AID 1745845, 2022; also: nearly all actives have a fitted effect of over 55% in size
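qHTS (up to 57 uM final) was run with 24 h compound exposure of reporter cells at 37 °C. Each well was multiplexed: SteadyGlo luminescence measured ATXN2-luciferase expression after a fluorogenic Gly-Phe-AFC viability readout (25 uM final).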
RORgamma inh = qHTS for inhibitors of ROR gamma transcriptional activity. AID 2551, 2010. Potency, µM (series often up to 53.6 µM), usual class: inhibitors. Drosophila S2 Gal4-RORgamma UAS-luciferase reporter, 20 h. hit rate 5.4% among 310,000; also: nearly all actives have a fitted effect of over 60% in size
Target sequence (P51450 whole entry, looked up, the tested form may be a part): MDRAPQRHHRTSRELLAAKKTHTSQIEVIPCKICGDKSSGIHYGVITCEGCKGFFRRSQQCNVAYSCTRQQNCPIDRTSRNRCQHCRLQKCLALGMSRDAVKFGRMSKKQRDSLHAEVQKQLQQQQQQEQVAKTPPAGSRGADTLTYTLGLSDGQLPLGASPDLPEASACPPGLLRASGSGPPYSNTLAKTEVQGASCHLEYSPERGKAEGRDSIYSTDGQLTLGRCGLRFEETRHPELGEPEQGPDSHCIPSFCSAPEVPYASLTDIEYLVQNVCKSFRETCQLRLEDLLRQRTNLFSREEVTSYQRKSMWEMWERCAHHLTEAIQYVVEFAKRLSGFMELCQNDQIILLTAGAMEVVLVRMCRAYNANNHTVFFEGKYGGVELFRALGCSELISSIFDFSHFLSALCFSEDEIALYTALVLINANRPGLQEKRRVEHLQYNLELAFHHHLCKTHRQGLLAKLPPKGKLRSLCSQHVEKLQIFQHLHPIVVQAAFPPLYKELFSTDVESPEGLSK
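Luciferase reporter read in Schneider cells carrying Gal4-RORγ (mouse) and UAS-Photinus luciferase; cells given compound 1 h before 700 uM copper sulfate induction, then incubated 20 h at ambient temperature.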
TGFb confirm = qHTS for Inhibitors of TGF-b: Confirmation of Cherry Picks; shares compounds with TGFb inhibitor; Potency, µM (titrated, usually from 46.1 µM), usual class: inhibitors; hit rate 63% among 1,600; HepG2 CAGA-GFP TGF-b reporter, GFP fluorescence, 18 h; cells stimulated with TGF-beta, 500 pg/mL; also: nearly all actives have a fitted effect of over 65% in size
HepG2 tox-2 = qHTS for Inhibitors of TGF-b: Cytotox Counterscreen for Cherry Picks; shares compounds with TGFb inhibitor; HepG2 CAGA-GFP viability, ATP luminescence, 18 h; cells stimulated with TGF-beta, 500 pg/mL; Potency, µM (titrated, usually from 46.1 µM), usual class: inhibitors; hit rate 27% among 1,600; also: nearly all actives have a fitted effect of over 70% in size
CCL64 TGFb inh = qHTS for Inhibitors of TGF-b: CCL64 Cells Orthogonal Assay for Cherry Picks | Potency, µM (top dose mostly 46.1 µM), actives largely listed as inhibitors | shares compounds with TGFb inhibitor | CCL64 CAGA-GFP reporter, TGF-b stimulated, GFP fluorescence, 18 h | hit rate 41% among 1,600; also: nearly all actives have a fitted effect of over 65% in size
COP TGFb inh = qHTS for Inhibitors of TGF-b: Hit Validation in HepG2 Cells using COP promoter | Potency, µM (series often up to 46.1 µM), hits mostly inhibitors | AID 720537, 2013 | hit rate 3% among 1,600 | HepG2 COP-GFP TGF-b reporter, GFP fluorescence, 18 h; cells stimulated by added recombinant TGF-beta | shares compounds with TGFb inhibitor; also: nearly all actives have a fitted effect of over 70% in size
Hits are given with their value; – = inactive; ? = inconclusive; · = no result given; ! = not active in a repeat; [ ] = dose if it differs, or a comment. Calls follow the shape of the dose curve; as a rule, active = well fitted curve in the direction sought with a large enough effect; inconclusive = small, poorly fitted or top-dose-only effect, or another doubt; inactive = no such curve, though single readings can be large; an effect the other way counts as inactive or inconclusive.

SMILES	HepG2 tox-1	S2 tox	Gal4-VP16 FLuc	TGFb inhibitor	ATXN2 expr inh	RORgamma inh	TGFb confirm	HepG2 tox-2	CCL64 TGFb inh	COP TGFb inh
CCC(C)C(C(=O)OCC[N+](C)(CC)CC)c1ccccc1 (stereo not given)	·	–	·	·	·	·	·	·	·	·
Cc1cccc(C)c1NS(=O)(=O)c1ccc(-c2cnc(C3CC3)o2)cc1	–	?	?	3.98µM	·	?	2.59µM	?	0.82µM	–
Cc1ccc(C2(c3ccc(C)cc3)CC2C(=O)Nc2ccc([N+](=O)[O-])cc2O)cc1 (stereo not given)	11.2µM	·	?	3.98µM	15.8µM	?	5.8µM	8.2µM	7.31µM	?
Cc1ccc(NC(=O)c2cc(C(=O)c3cc(Cl)ccc3O)cn(-c3ccc(C)cc3)c2=O)cc1	–	–	–	7.94µM	–	?	?	?	?	–
O=C(Oc1c(CN2CCOCC2)cc(Cl)c2cccnc12)c1cccs1	–	?	1µM	7.1µM	?	1.4µM	?	?	16µM	–
O=C(Nc1csc([N+](=O)[O-])c1)Nc1ccccc1Cl	–	?	–	13µM	?	–	16µM	?	?	–
COc1cc(OC)cc(C(=O)NCCCCCCNC(=O)c2cc(OC)cc(OC)c2)c1	–	–	·	–	–	·	–	–	–	–
Cc1cccc(NC(=O)Nc2ccc(C#N)cc2)n1	–	–	–	2.5µM	–	–	6.5µM	8.2µM	4.1µM	–
COC(=O)C[C@H]1c2cc(C(F)(F)F)ccc2S(=O)(=O)N1C(C)C	–	·	·	–	·	·	·	·	·	·
Cc1cc(C(=O)O)c2c(=O)n(C)c(=O)n(C)c2n1	–	–	·	–	–	·	·	·	·	·
C/C(=N\Nc1ccc([N+](=O)[O-])cc1[N+](=O)[O-])c1cc2c(ccc3ccccc32)oc1=O	·	·	–	·	·	–	·	·	·	·
CC[C@H](C)[C@@H]1OC(=O)[C@@H](C)[C@@H](CC)NC(=O)[C@H](C)N(C)C(=O)C(C)(C)C(=O)C(C)NC(=O)[C@H](Cc2ccccc2)N(C)C(=O)[C@H](C(C)C)N(C)C(=O)CNC(=O)[C@H](CC(C)C)N(C)C(=O)CNC1=O (stereo not given in full)	–	?	·	3.55µM	–	·	7.31µM	?	5.8µM	–
CC1(C(=O)NCc2cccc3ccccc23)CCN1C(=O)C1(c2ccccc2)CCCC1 (stereo not given)	–	–	·	13µM	–	·	13µM	?	?	–
Cc1cc(N2CCOCC2)nc(NCc2ccccc2)n1	–	–	?	10µM	–	–	15µM	–	?	–
COCCCNC(=S)NNC(=S)NCCCOC	–	–	–	–	–	?	·	·	·	·
Oc1c(N=Nc2nn[nH]n2)ccc2ccccc12	5.6µM	22µM	·	4.5µM	–	·	7.3µM	15µM	21µM	?
Cc1ccnc(Nc2nc(-c3ccccc3)cs2)c1	–	–	?	10µM	·	?	–	–	–	–
O=C1C(Cl)=C(NCc2cccnc2)C(=O)c2ccccc21	1.41µM	?	?	3.16µM	?	10µM	4.61µM	6.51µM	?	16.4µM
CCOC(=O)C1=CCN(S(=O)(=O)c2ccc(C)cc2)C1c1cccc(Cl)c1 (stereo not given)	–	–	·	10µM	?	·	23.1µM	–	–	–
CCOC(=O)N1CCN(C(=O)CCCn2c(=S)[nH]c3ccccc3c2=O)CC1	–	–	–	–	–	–	·	·	·	·
CCOC1=CC2=C(C(=O)C(Cl)=CC2=O)[C@@H]2CN(S(=O)(=O)c3ccc(C)cc3)[C@@H](c3ccccc3)[C@H]12	–	?	·	11µM	?	·	4.1µM	?	5.2µM	–
CC(=O)N/N=C(\C)c1ccc2c(c1)OCCO2	–	–	–	–	–	–	·	·	·	·
COc1ccc(NC(=O)CCCSc2nc(-c3ccco3)cc(C(F)(F)F)n2)cc1OC	–	?	–	?	–	–	?	–	–	–
COc1ccc(Cc2c(-c3cccc(Br)c3)nc3ccc(Br)cn23)c(C)c1	–	–	·	?	–	·	?	?	?	–
Cc1cc(C)c2c(=O)c3c(oc2c1)C(=O)N(Cc1ccco1)C3c1ccccc1F (stereo not given)	–	–	·	–	–	·	·	·	·	·
SMILES	HepG2 tox-1	S2 tox	Gal4-VP16 FLuc	TGFb inhibitor	ATXN2 expr inh	RORgamma inh	TGFb confirm	HepG2 tox-2	CCL64 TGFb inh	COP TGFb inh
COc1ccc(N(C(=O)CCl)C(C(=O)NC2CCCCC2)c2cccnc2)cc1 (stereo not given)	11.2µM	8.91µM	–	8.91µM	14.1µM	?	7.31µM	11.6µM	9.2µM	?
Cc1ccc(/C=C/C(=O)N2CCN(Cc3ccccc3)CC2)o1	–	–	?	–	–	–	·	·	·	·
O=[N+]([O-])c1c(Nc2cccc(O)c2)cc(Cl)c2nonc12	3.5µM	10µM	?	3.5µM	?	–[1.91 µM]	2.9µM	3.3µM	2.9µM	4.6µM
COc1ccc(-c2csc(Nc3ccc(Oc4ccccc4)cc3)n2)cc1	–	?	·	11µM	?	·	7.3µM	–	–	–
O=C1c2cc(S(=O)(=O)N3CCOCC3)ccc2-c2ccc(S(=O)(=O)N3CCOCC3)cc21	–	·	·	–	·	·	·	·	·	·
Cc1ccc2nc(-c3ccccn3)c(Nc3ccccc3C)n2c1	–	?	–[10 µM]	3.16µM	4.47µM!	14.1µM	8.2µM	?	?	–
Cc1nc(N2CCc3ccccc3C2)[nH]c(=O)c1Cc1ccccc1	–	–	–	–	–	–	·	·	·	·
CCc1ccc(NC(=O)Cn2cc(S(=O)(=O)N3CCCC3)c(S(=O)(=O)N3CCCC3)c2)cc1	–	–	·	–	–	·	·	·	·	·
COc1cc(Cl)c(C)cc1NC(=O)CNC(=O)Cn1ccc2ccccc2c1=O	–	–	·	–	–	·	·	·	·	·
COc1ccc(-c2nc(-c3ccccc3)c(-c3ccccc3)[nH]2)cc1Br	–	–	·	?	–	·	·	·	·	·

High-throughput results (PubChem BioAssay)
